Records with an inconclusive call do not appear. Entries that show only a call come without a potency. Calls of active or inactive are those of the source. Unless noted, calls follow the shape of the full dose curve.
Key:
[1] = Nuclear factor erythroid 2-related factor 2/antioxidant responsive element (Nrf2/ARE) small molecule agonists: luciferase reporter gene qHTS assay in human keratinocytes (AID 1919969); also: nearly all actives have a fitted effect of over 35% in size; also: potency is read from the fitted curve at half-maximal effect
[2] = G protein-coupled receptor (GPCR) small molecule agonists, calcium flux assay: HEK293 wild type cell line counter screen (AID 1920065); also: potency is read from the fitted curve at half-maximal effect
Outline: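 Tox21 10K compounds, 15 concentrations each in triplicate, pin-transferred in DMSO onto dye-loaded cells; kinetic read at 480/540 nm for 3 min, 1 s intervals.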

[3] = p53 small molecule agonists, cell-based qHTS assay with human liver microsomes (AID 1963577);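 also: p53 response element beta-lactamase reporter cells with liver microsomes plus NADPH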
Outline: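 Reporter activation was measured by LiveBLAzer fluorescence intensity in p53RE-bla cells, which had been exposed to compounds for 16 h at 37 C alongside 0.5 mg/mL human liver microsomes and 0.5 mg/mL NADPH (final concentrations).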

[4] = p53 small molecule agonists, cell-based qHTS assay with rat liver microsomes (AID 1963578)
Outline: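 Compound in DMSO added to p53RE-bla cells 5 h post-plating; rat microsomes/NADPH 0.5 mg/mL final; 16 h, 37 C; LiveBLAzer 2 h RT.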

[5] = p53 small molecule agonists, cell-based qHTS assay: qHTS cell viability counter screen (AID 1963581); also: nearly all actives have a fitted effect of over 45% in size
Outline: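 ATP content measured by luminescence in HCT-116 p53RE-bla cells treated 16 h at 37 C, same wells as the reporter screen.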

[6] = molecular target: 5-hydroxytryptamine receptor 2A (Homo sapiens) (UniProt P28223); test: 5-hydroxytryptamine receptor 2A (HTR2A) small molecule antagonists, cell-based qHTS assay (AID 1963586); also: nearly all actives have a fitted effect of over 45% in size; also: potency is read from the fitted curve at half-maximal effect
Outline: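 CHO cells stably expressing human HTR2A were plated for 18 h at 37 C, then loaded with calcium dye for 1 h. Compounds were preincubated 5 min at room temperature before DOI (4 nM solution) was added. Kinetic fluorescence was read for 3 min.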

[7] = molecular target: 5-hydroxytryptamine receptor 2A (Homo sapiens) (UniProt P28223); test: 5-hydroxytryptamine receptor 2A (HTR2A) small molecule agonists, cell-based qHTS assay (AID 1963587); also: nearly all actives have a fitted effect of over 30% in size; also: potency is read from the fitted curve at half-maximal effect
Outline: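 CHO cells stably expressing human HTR2A, plated 18 h, loaded with calcium dye 1 h at 37 C. Agonist mode: compounds added and intracellular calcium fluorescence recorded kinetically for 2 min at 1 sec intervals.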

[8] = molecular target: Muscarinic acetylcholine receptor M1 (Homo sapiens) (UniProt P11229); test: Cholinergic receptor muscarinic 1 (CHRM1) small molecule antagonists, cell-based qHTS assay (AID 1963588); also: nearly all actives have a fitted effect of over 40% in size; also: potency is read from the fitted curve at half-maximal effect
Outline: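 Compounds were tested at 15 concentrations in three independent runs. Dye-loaded CHRM1-CHO cells were exposed 5 min at room temperature before stimulation by acetylcholine added at 50nM. Intracellular calcium was read kinetically on FDSS for 3 min.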

[9] = molecular target: Muscarinic acetylcholine receptor M1 (Homo sapiens) (UniProt P11229); test: Cholinergic receptor muscarinic 1 (CHRM1) small molecule agonists, cell-based qHTS assay (AID 1963589); also: nearly all actives have a fitted effect of over 35% in size
Outline: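 Homogeneous fluorescence calcium flux, agonist mode. Human M1-expressing CHO cells; compound dosed at 15 concentrations, three independent runs; signal sampled every 1 sec.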

[10] = cAMP Responsive Elements (CRE) small molecule agonists, cell-based qHTS assay (AID 1963590)
Outline: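 HEK 293T cells stably bearing CRE-bla were plated at 2,000 cells per well and rested 18 h. Compounds, positive controls or DMSO were added for 3 h at 37 C. LiveBLAzer B/G substrate was then loaded for 2 h at room temperature.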

[11] = cAMP Responsive Elements (CRE) small molecule antagonists, cell-based qHTS assay (AID 1963591; active = well fitted inhibition curve with a large enough effect in the signal ratio in the repeat runs, not every such curve was filed as active; the % refers to the signal ratio)
Outline: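 First, CRE-bla HEK293T cells settled 18 h at 37 C. Next, compound and 0.25 uM final NKH477 were applied for 3 h. Last, LiveBLAzer B/G substrate was loaded for 2 h at room temperature.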

[12] = molecular target: D(2) dopamine receptor (Homo sapiens) (UniProt P14416); test: Dopamine D2 receptor (DRD2) small molecule agonists, cell-based qHTS assay (AID 1963594); also: nearly all actives have a fitted effect of over 35% in size
Outline: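 HEK293 cells stably expressing human DRD2, pre-treated with PDE inhibitor Ro20-1724 (0.1 mM final) and compound 10 min at room temperature, then stimulated with NKH477 (200nM […]) for 30 min. cAMP read by HTRF (665/620 nm).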

[13] = molecular target: D(2) dopamine receptor (Homo sapiens) (UniProt P14416); test: Dopamine D2 receptor (DRD2) small molecule antagonists, cell-based qHTS assay (AID 1963595; active = well fitted inhibition curve with a large enough effect in the signal ratio in the repeat runs, with a control signal flat; the % refers to the signal ratio; also: potency is read from the fitted curve at half-maximal effect)
Outline: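 In this cell-based antagonist screen, compounds act for 10 min at room temperature before a 30 min challenge with 12 nM quinpirole and 200 nM NKH477. cAMP is quantified by HTRF competition in DRD2-HEK293 cells containing 0.1 mM Ro20-1724.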

[14] = p53 small molecule agonists, cell-based qHTS assay with rat liver microsomes: qHTS cell viability counter screen (AID 1963580); also: nearly all actives have a fitted effect of over 45% in size
Outline: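 After the beta-lactamase ratio was read, CellTiter-Glo was added to the same wells and luminescence measured at 30 min; cells had been treated 16 h at 37 C with compounds, rat liver microsomes and NADPH (0.5 mg/mL final each).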

[15] = p53 small molecule agonists, cell-based qHTS assay (AID 1963582; active = well fitted activation curve with a large enough effect in the signal ratio in the repeat runs, not every such curve was filed as active; the % refers to the signal ratio)
Outline: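 16 h compound exposure (37 C) of p53 response element–bla cells, preceded by 5 h recovery at 37 C/5% CO2; read-out via LiveBLAzer B/G FRET substrate, 2 h RT, fluorescence intensity.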

[16] = molecular target: Beta-2 adrenergic receptor (Homo sapiens) (UniProt P07550); test: Adrenergic beta2 receptor (ADRB2) small molecule antagonists, cell-based qHTS assay (AID 1963592); also: nearly all actives have a fitted effect of over 50% in size; also: potency is read from the fitted curve at half-maximal effect
Outline: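 Assay format: CHO-ADRB2 cells, 18-20hr seeding at 37C/5% CO2, then compound plus 1nM isoproterenol agonist mix for 0.5hr RT. Homogeneous time-resolved fluorescence cAMP detection after 1hr, expressed as 665/615 nm ratio.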

[17] = molecular target: KiSS-1 receptor (Homo sapiens) (UniProt Q969F8); test: Human kisspeptin (KISS1R) small molecule agonists, calcium flux assay in KISS1R-HEK293 cells (AID 1920064; active = well fitted activation curve with a large enough effect in the repeat runs; also: potency is read from the fitted curve at half-maximal effect)
Outline: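 Cell line: HEK293, stable human KISS1R. Dye loading 1 h at 37 C after 18 h culture. Read: kinetic fluorescence, 480/540 nm, 3 min at 1 s intervals.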

[18] = p53 small molecule agonists, cell-based qHTS assay with human liver microsomes: qHTS cell viability counter screen (AID 1963579); also: nearly all actives have a fitted effect of over 45% in size; also: potency is read from the fitted curve at half-maximal effect
Outline: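 HLM-supplemented (0.5 mg/mL final) and NADPH-supplemented (0.5 mg/mL final) p53RE-bla cultures, 4,000 cells per well, were dosed with compounds in DMSO for 16 h at 37 C; luminescent ATP detection (CellTiter-Glo, 30 min, room temperature) quantified surviving cells.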

[19] = molecular target: Beta-2 adrenergic receptor (Homo sapiens) (UniProt P07550); test: Adrenergic beta2 receptor (ADRB2) small molecule agonists, cell-based qHTS assay (AID 1963593);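 also: CHO cells stably overexpressing human ADRB2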
Outline: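 CHO cells stably over-expressing ADRB2 were plated overnight at 37C, then dosed with compounds plus a stimulation mix containing 100uM IBMX and 25uM Ro-20-1724 for 0.5hr at room temperature. cAMP was measured by HTRF competition, 1hr.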

[20] = molecular target: Gonadotropin-releasing hormone receptor (Homo sapiens) (UniProt P30968); test: Human gonadotropin-releasing hormone receptor (GnRHR) small molecule agonists, calcium flux assay in GnRHR-HEK293 cells (AID 1920063); also: nearly all actives have a fitted effect of over 35% in size
Outline: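 Compounds dissolved in DMSO are pin-transferred onto dye-loaded GnRHR-HEK293 cells, which were seeded 18 h before at 37 C/5% CO2. Calcium signal is read as fluorescence intensity at 1 s intervals for 3 min.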

D(2) dopamine receptor (Homo sapiens), sequence (P14416 whole entry, looked up): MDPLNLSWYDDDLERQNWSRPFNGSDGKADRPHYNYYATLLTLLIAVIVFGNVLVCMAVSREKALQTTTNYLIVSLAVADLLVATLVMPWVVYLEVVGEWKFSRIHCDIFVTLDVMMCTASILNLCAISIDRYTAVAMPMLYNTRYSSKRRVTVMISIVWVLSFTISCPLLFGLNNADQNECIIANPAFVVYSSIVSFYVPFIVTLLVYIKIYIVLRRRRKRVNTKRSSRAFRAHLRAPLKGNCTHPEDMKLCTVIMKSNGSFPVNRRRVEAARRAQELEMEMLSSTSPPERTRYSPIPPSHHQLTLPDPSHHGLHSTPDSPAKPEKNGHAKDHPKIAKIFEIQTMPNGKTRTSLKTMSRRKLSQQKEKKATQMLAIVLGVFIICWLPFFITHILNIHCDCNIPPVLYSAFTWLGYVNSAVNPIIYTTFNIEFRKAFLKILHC
5-hydroxytryptamine receptor 2A (Homo sapiens), sequence (P28223 whole entry, looked up): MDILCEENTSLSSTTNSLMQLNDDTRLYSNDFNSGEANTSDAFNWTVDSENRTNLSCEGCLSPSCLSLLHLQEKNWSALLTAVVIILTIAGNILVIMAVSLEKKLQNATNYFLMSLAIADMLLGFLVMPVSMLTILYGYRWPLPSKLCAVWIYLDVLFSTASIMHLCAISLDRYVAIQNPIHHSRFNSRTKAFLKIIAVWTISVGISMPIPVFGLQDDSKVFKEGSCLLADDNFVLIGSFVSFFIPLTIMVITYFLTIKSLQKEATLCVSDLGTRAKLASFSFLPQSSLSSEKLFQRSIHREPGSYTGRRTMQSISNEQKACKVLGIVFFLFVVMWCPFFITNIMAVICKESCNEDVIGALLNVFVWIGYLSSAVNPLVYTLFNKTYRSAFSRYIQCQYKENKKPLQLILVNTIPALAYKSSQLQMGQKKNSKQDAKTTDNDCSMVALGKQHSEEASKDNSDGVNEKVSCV
Muscarinic acetylcholine receptor M1 (Homo sapiens), sequence (P11229 whole entry, looked up): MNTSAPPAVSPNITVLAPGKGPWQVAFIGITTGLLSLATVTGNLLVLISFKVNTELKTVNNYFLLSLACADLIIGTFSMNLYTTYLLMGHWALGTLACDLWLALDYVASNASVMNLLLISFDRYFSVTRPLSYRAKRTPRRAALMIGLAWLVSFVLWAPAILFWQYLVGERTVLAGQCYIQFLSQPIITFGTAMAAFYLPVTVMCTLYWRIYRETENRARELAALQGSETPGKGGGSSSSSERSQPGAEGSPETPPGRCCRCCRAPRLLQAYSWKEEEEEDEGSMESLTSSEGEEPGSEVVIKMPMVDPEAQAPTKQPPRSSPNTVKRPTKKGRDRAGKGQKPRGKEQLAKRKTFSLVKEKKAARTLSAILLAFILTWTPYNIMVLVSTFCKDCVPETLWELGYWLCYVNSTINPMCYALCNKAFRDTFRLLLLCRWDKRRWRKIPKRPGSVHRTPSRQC
KiSS-1 receptor (Homo sapiens), sequence (Q969F8 whole entry, looked up): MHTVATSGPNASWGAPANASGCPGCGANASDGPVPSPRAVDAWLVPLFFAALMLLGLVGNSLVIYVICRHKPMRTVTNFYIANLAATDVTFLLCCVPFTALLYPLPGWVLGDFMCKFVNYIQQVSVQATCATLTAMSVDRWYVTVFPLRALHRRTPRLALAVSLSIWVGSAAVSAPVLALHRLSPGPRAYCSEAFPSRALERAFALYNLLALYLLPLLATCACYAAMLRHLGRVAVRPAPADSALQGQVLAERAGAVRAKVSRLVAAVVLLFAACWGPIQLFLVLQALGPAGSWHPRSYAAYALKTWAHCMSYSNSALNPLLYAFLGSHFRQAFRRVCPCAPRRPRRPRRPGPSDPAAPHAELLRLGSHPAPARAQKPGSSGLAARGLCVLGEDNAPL
Beta-2 adrenergic receptor (Homo sapiens), sequence (P07550 whole entry, looked up): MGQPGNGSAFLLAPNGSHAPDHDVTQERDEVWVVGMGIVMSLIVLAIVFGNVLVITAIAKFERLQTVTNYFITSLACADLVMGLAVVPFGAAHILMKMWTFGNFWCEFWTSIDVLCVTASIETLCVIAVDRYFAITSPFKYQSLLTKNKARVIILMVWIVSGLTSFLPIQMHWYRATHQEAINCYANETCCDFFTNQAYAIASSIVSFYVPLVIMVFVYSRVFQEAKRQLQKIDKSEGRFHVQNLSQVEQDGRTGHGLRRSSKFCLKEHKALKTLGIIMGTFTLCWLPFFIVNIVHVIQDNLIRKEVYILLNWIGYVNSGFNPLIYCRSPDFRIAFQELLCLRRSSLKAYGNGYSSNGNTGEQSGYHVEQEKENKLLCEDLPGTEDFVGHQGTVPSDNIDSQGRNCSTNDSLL
Gonadotropin-releasing hormone receptor (Homo sapiens), sequence (P30968 whole entry, looked up): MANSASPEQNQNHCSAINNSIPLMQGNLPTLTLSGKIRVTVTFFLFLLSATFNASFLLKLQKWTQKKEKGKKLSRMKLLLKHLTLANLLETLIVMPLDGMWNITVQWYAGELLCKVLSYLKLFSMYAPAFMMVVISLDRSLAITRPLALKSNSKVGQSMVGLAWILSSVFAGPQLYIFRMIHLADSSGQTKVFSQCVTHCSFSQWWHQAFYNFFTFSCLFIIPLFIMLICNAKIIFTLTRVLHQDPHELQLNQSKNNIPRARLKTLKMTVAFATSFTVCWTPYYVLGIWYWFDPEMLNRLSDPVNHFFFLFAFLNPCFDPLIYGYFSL

Compound	Potency [1]	Potency [2]	Potency [3]	Potency [4]	Potency [5]	Potency [6]	Potency [7]	Potency [8]	Potency [9]	Potency [10]	Potency [11]	Potency [12]	Potency [13]	Potency [14]	Potency [15]	Potency [16]	Potency [17]	Potency [18]	Potency [19]	Potency [20]
Oc1cccc2c(O)cccc12	27.3 µM (active)	inactive	inactive	inactive	inactive	inactive	inactive	inactive	inactive	inactive	inactive	inactive	inactive	–	–	–	–	–	–	–
CNCCCCOc1ccccc1Cc1ccccc1	inactive	–	inactive	inactive	inactive	0.115 µM (active)	10.7 µM (active)	inactive	inactive	inactive	inactive	inactive	inactive	inactive	inactive	8.41 µM (active)	–	–	–	–
O=C(/C=C/c1ccccc1)NCCO	inactive	–	–	–	–	inactive	–	inactive	inactive	inactive	inactive	inactive	–	inactive	–	inactive	inactive	inactive	inactive	–
CN1CCCN(C(c2ccccc2)c2ccc(Cl)cc2)CC1 (stereo not drawn)	inactive	inactive	inactive	inactive	–	–	inactive	0.0231 µM (active)	inactive	inactive	inactive	inactive	26.6 µM (active)	inactive	–	–	–	inactive	inactive	–
COc1ccc(C(=O)/C(Br)=C\C(=O)O)cc1	54.5 µM (active)	inactive	–	inactive	–	inactive	inactive	inactive	inactive	–	–	–	inactive	inactive	–	–	inactive	45.8 µM (active)	inactive	–
Cc1cccc(O)c1N	30.9 µM (active)	–	–	inactive	–	inactive	inactive	inactive	inactive	–	inactive	inactive	inactive	inactive	–	inactive	inactive	inactive	–	–
CCc1ccc(O)c(C(C)(C)C)c1	inactive	inactive	–	inactive	inactive	–	49 µM (active)	37.5 µM (active)	inactive	–	–	inactive	–	–	inactive	inactive	–	inactive	–	–
NNc1nc(-c2ccc(N)cc2)cs1	54.5 µM (active)	inactive	inactive	–	inactive	inactive	inactive	inactive	inactive	inactive	inactive	inactive	inactive	inactive	inactive	–	–	inactive	–	–
OCCN(CCO)c1nc(N2CCCCC2)c2nc(N(CCO)CCO)nc(N3CCCCC3)c2n1	inactive	16.9 µM (active)	–	–	–	–	–	–	–	–	–	inactive	inactive	–	–	inactive	23.9 µM (active)	–	–	–
CC(CN(C)C)CN1c2ccccc2CCc2ccccc21 (stereo not drawn)	inactive	–	inactive	inactive	–	–	inactive	–	inactive	–	–	inactive	23.7 µM (active)	inactive	–	–	–	inactive	–	–
C[C@@H]1CC[C@H]2C(C)(C)[C@H]3C[C@@]12CC[C@@]3(C)O	–	inactive	inactive	inactive	inactive	inactive	48.9 µM (active)	inactive	inactive	inactive	inactive	inactive	inactive	inactive	inactive	inactive	inactive	inactive	–	inactive
CN(c1nccc(=O)[nH]1)C1CCN(c2nc3ccccc3n2Cc2ccc(F)cc2)CC1	inactive	inactive	–	–	–	inactive	–	inactive	inactive	–	–	inactive	inactive	inactive	–	inactive	inactive	inactive	inactive	–
c1ccc(Cc2ccccc2)cc1	inactive	inactive	–	inactive	–	inactive	inactive	inactive	inactive	inactive	inactive	inactive	inactive	inactive	inactive	inactive	inactive	inactive	–	–
C=C1C(=C/C=C2\CCC[C@]3(C)[C@@H]([C@H](C)/C=C/[C@@H](O)C4CC4)CC[C@@H]23)C[C@@H](O)C[C@@H]1O	inactive	inactive	–	–	–	–	–	–	inactive	–	–	inactive	inactive	inactive	–	inactive	inactive	inactive	–	–
Cc1ccc(O)c(N)c1	–	inactive	inactive	inactive	inactive	inactive	inactive	inactive	inactive	inactive	inactive	inactive	inactive	inactive	inactive	inactive	inactive	inactive	inactive	inactive
C[C@H]1c2cccc(O)c2C(O)=C2C(=O)[C@]3(O)C(O)=C(C(N)=O)C(=O)[C@@H](N(C)C)[C@@H]3[C@@H](O)[C@@H]21	inactive	inactive	–	–	inactive	–	inactive	inactive	inactive	–	–	inactive	inactive	–	inactive	inactive	inactive	inactive	inactive	–
CCN(CC)CCCN(c1ccccc1)C1Cc2ccccc2C1	inactive	–	inactive	inactive	inactive	11.6 µM (active)	inactive	–	inactive	–	–	–	inactive	inactive	–	0.106 µM (active)	–	inactive	–	–

From PubChem BioAssay (Tox21)
